This note sets out measurements from PubChem BioAssay (NCATS).

Records with an inconclusive call do not appear. The source made the active and inactive calls. Calls follow the shape of the dose curve; as a rule, active = well fitted inhibition curve with a large enough effect; inconclusive = small, poorly fitted or top-dose-only effect; inactive = flat fitted curve, though single readings scatter.

The subject of the assay is CRL-7250. Nature of the assay: qHTS assay to identify novel small-molecules to repurpose for Merkel cell carcinoma treatment (AID 1296009). Also: nearly all actives have a fitted effect of over 60% in size. The settings on record: MCC and control cell lines, CellTiter-Glo viability, 72 h; at 44.8 µM (top of the series) unless noted. An outline of the steps:
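Cell viability, measured as CellTiter-Glo luminescence, was normalized between DMSO and no-cell wells. The cells had been exposed to 8- or 11-point compound dilutions for 72 hr at 37 degree celsius.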
Regarding `C/C(=N\O)[C@@H](C)NCC(C)(C)CN[C@H](C)/C(C)=N/O`, the result was inactive. As for `CCOC(=O)C1=C(C)NC(C)=C(C(=O)OC)C1c1cccc([N+](=O)[O-])c1` (centres undefined), the entry is “inactive”; as for `CN(C)C(=O)Oc1ccc[n+](C)c1`, “inactive”. For the molecule `CCS(=O)(=O)CCn1c([N+](=O)[O-])cnc1C`, the molecule was classed as inactive. With `CC1(COc2ccc(CC3SC(=O)NC3=O)cc2)CCCCC1` (centres undefined), the molecule was called inactive. As for `CC(C)(Oc1ccc(Cl)cc1)C(=O)O`, the entry is “inactive”.

As for `C/C(=C(\CCO)SS/C(CCO)=C(\C)N(C=O)Cc1cnc(C)nc1N)N(C=O)Cc1cnc(C)nc1N`, the molecule was called inactive.

Take `O=C(O)CSCC(=O)NC1CCSC1=O` (centres undefined): the outcome was inactive.

With `C[C@@H]1C[C@H]2[C@@H]3C[C@H](F)C4=CC(=O)C=C[C@]4(C)[C@@]3(F)[C@@H](O)C[C@]2(C)[C@@]1(O)C(=O)CO`, the result was inactive. In the case of `Cc1cc(CCCOc2c(C)cc(-c3noc(C(F)(F)F)n3)cc2C)on1`, the molecule was called inactive. As for `O=C(O)CCCC[C@@H]1SC[C@@H]2NC(=O)N[C@@H]21`, the entry is “inactive”; as for `Cc1c(C(=O)NCCO)[n+](=O)c2ccccc2n1[O-]`, “inactive”; as for `CN(C)C(=O)COC(=O)Cc1ccc(OC(=O)c2ccc(N=C(N)N)cc2)cc1`, “inactive”.

For `CC(C)(Oc1ccc(C2CC2(Cl)Cl)cc1)C(=O)O` (centres undefined), the outcome was “inactive [at 92 µM]”. As for `O=c1cc(O)c(Cl)c[nH]1`, the entry is “inactive”; as for `CN(c1nccc(=O)[nH]1)C1CCN(c2nc3ccccc3n2Cc2ccc(F)cc2)CC1`, “inactive”; as for `CCCNC(C)C(=O)Nc1c(C)csc1C(=O)OC` (centres undefined), “inactive”. Regarding `COc1ccc(C2CNC(=O)C2)cc1OC1CCCC1` (centres undefined), the result was inactive. The same measure for `Cc1ncc([N+](=O)[O-])n1CC(C)O` (centres undefined): “inactive”; for `CC(=O)CC/C=C(\C)CC/C=C(\C)CC/C=C(\C)CCC=C(C)C`: “inactive”; for `Cc1ccc(C(C)C)c(O)c1`: “inactive”. Regarding `O=C1O[C@H](CO)[C@@H](O)[C@H](O)[C@H]1O`, the result was inactive. On to `CCCCCCCCCCOc1cc2c(=O)c(C(=O)OCC)c[nH]c2cc1OCC`, for which the outcome was “inactive [at 4.96 µM]”. As for `CC(C)OC(=O)OCOP(=O)(CO[C@H](C)Cn1cnc2c(N)ncnc21)OCOC(=O)OC(C)C`, the entry is “inactive”; as for `Cc1c(NC(C)C)c(=O)n(-c2ccccc2)n1C`, “inactive”. The same measure for `CCN1CCCC1CNC(=O)c1cc(S(=O)(=O)CC)c(N)cc1OC` (centres undefined): “inactive”; for `CC(C)=CCC/C(C)=C/CO`: “inactive”.

`CCCCN(CCCC)CCCOC(=O)c1ccc(N)cc1`: the outcome was inactive. The same measure for `COc1ccccc1OCC(O)CO` (centres undefined): “inactive”; for `S=P(N1CC1)(N1CC1)N1CC1`: “inactive [at 92 µM]”. The same measure for `CCN(CC)CC#CCOC(=O)C(O)(c1ccccc1)C1CCCCC1` (centres undefined): “inactive”; for `N#CCC(=O)NN`: “inactive”. `Cc1cnc(NC(=O)C2=C(O)c3ccccc3S(=O)(=O)N2C)s1`: the call was inactive. `Oc1ccccc1-c1nnco1`: the result was inactive.
